Data on 40 compounds can be found in PubChem BioAssay (Tox21).

The structures appear in SMILES notation. Records with an inconclusive call do not appear. Calls of active or inactive are those of the source. Calls come from the whole dose curve.

In the assay the target is Vitamin D3 receptor (Homo sapiens) (UniProt P11473). Briefly: qHTS assay to identify small molecule agonists of the vitamin D receptor (VDR) signaling pathway (AID 743222). The settings on record: HEK293T VDR-UAS-bla, beta-lactamase FRET ratio, 16 h; series mostly up to 63.5 µM. The source says: National Center for Advancing Translational Sciences [NCATS]
Chain of Vitamin D3 receptor (Homo sapiens) (P11473 whole entry, looked up): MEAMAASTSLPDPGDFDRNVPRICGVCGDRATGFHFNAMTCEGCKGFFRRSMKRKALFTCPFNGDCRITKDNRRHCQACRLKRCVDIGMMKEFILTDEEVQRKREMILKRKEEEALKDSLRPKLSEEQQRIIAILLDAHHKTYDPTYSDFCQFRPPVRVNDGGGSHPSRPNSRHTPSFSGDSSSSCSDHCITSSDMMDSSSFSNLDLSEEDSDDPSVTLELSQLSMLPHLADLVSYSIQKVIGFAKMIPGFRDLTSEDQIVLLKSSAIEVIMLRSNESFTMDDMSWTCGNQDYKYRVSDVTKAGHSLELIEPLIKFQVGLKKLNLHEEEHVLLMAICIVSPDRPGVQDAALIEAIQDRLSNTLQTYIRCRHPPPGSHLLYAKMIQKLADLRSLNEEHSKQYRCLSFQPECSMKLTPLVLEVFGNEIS
NIH Chemical Genomics Center [NCGC]
U.S. Environmental Protection Agency [EPA]
National Institutes of Environmental Health Sciences [NIEHS]
National Toxicology Program [NTP]
U.S. Food and Drug Administration [FDA]
The vitamin D receptor (VDR), a member of nuclear hormone receptor superfamily, plays a critical role in calcium homeostasis and bone metabolism. It is also involved in cell differentiation and growth, and thrombogenicity.
Tox21 Assay Protocol Summary:
VDR-bla cells were dispensed at 2,000 cells/6 uL/well into black wall/clear-bottom 1536-well plates using a Multidrop Combi (Thermo Fisher Scientific, Waltham, MA) dispenser. After the assay plates were incubated at a 37C and 5% CO2 for 4 h, 23 nL of compounds dissolved in DMSO, positive controls or DMSO only was transferred to the assay plate by a Pintool station (Kalypsys, San Diego, CA). The plates were incubated at 37C and 5% CO2 for 16 h. After 1 uL of LiveBLAzerTM B/G FRET substrate was added using a Bioraptr Flying Reagent Dispenser (FRD) workstation (Beckman Coulter, Indianapolis, IN, USA), the plates were incubated at room temperature for 2 h, and fluorescence intensity was measured by an Envision plate reader (PerkinElmer, Shelton, CT).
`Cc1cc(O)c2c(c1)C(=O)c1cccc(O)c1C2=O`: the outcome was inactive.

In the case of `CC(=O)OC(C)(C)Cc1ccccc1`, the result was inactive.

With `Cc1c(C(C)C)c(=O)n(-c2ccccc2)n1C`, the result was inactive.

In the case of `C[C@@H]1C[C@H]2[C@@H]3C[C@H](F)C4=CC(=O)C=C[C@]4(C)[C@@]3(F)[C@@H](O)C[C@]2(C)[C@@]1(O)C(=O)CO`, the result was inactive.

In the case of `Cc1ccccc1N1CCN(CCc2nnc3n2CCCC3)CC1`, the result was inactive.

Regarding `C=C(C)C(=O)OCCCCCCOC(=O)C(=C)C`, the result was inactive.

As for `O=c1cc(O)c(Cl)c[nH]1`, the result was inactive.

Take `CCCCCCCC/C=C\CCCCCCCC(=O)OC[C@@H](O)[C@H]1OC[C@H](O)[C@H]1O`: the result was inactive.

Consider `CC(=O)Nc1ncc([N+](=O)[O-])s1`, for which the result was inactive.

For the compound `OC[C@@H](O)[C@H](O)[C@@H](O)[C@@H](O)CO`, the result was inactive.

On to `CCOC(=O)C(=O)c1csc(NC=O)n1`, for which the outcome was inactive.

As to `NC(=O)NNC(N)=O`, the result was inactive.

For `Cc1nc([N+](=O)[O-])cn1-c1ccc([N+](=O)[O-])cc1`, the outcome was inactive.

Turning to `CCCCCCCCCCCCCCCC(=O)NCCO`, the result was inactive.

On to `CCC(C)(CCC(C)C)C(=O)[O-].CCC(C)(CCC(C)C)C(=O)[O-].[Zn+2]` (stereo not given), for which the result was inactive.

With `O=C(CN1CCN(Cc2ccc3c(c2)OCO3)CC1)N1c2ccccc2Sc2ccccc21`, the outcome was inactive.

For `CCCCOC(=O)[C@@H](C)Oc1ccc(Oc2ccc(C(F)(F)F)cn2)cc1`, the result was inactive.

With `C/C=C(\C)C(=O)OCC/C=C\CC`, the result was inactive.

Consider `FC(F)(F)/C(=N\OCC1OCCO1)c1ccc(Cl)cc1`, for which the outcome was inactive.

`O=C(O)C(=O)Nc1cccc(-c2nn[nH]n2)c1`: the result was inactive.

Regarding `O=C1OC(=O)c2ccccc21`, the result was inactive.

Regarding `CCC(=O)OCCC(C)CCC=C(C)C` (stereo not given), the outcome was inactive.

With `CCN(Cc1cccc(S(=O)(=O)O)c1)c1ccccc1`, the outcome was inactive.

With `Cc1nc(C)nc(N2C[C@@H](C)N(c3ccnc([C@@H](C)O)n3)[C@@H](C)C2)n1`, the result was inactive.

For `CCC(C)(C)C1CCC(=O)CC1`, the result was inactive.

`CCCCCC1CCCC(=O)O1` (stereo not given): the outcome was inactive.

With `CCOC(=O)CCCCCCCCC(=O)OCC`, the outcome was inactive.

Turning to `Cc1cccc(C(=O)O)c1[N+](=O)[O-]`, the result was inactive.

In the case of `O=[Si]=O`, the outcome was inactive.

On to `CCCCC/C=C/CC(=O)OC`, for which the outcome was inactive.

For `CCCCCC1Nc2cc(C(F)(F)F)c(S(N)(=O)=O)cc2S(=O)(=O)N1` (stereo not given), the result was inactive.

For `CCCO`, the result was inactive.

Consider `CCC(C)N` (stereo not given), for which the result was inactive.

As to `CN=C(NC#N)NCCSCc1csc(N=C(N)N)n1`, the outcome was inactive.

Take `Nc1cc(C(=O)O)ccc1Cl`: the result was inactive.

As to `COc1cccc2sc(N)nc12`, the result was inactive.

As for `CCCCCCCCCCCCC`, the result was inactive.

`COc1cc(C=O)ccc1OC(=O)C(C)C`: the outcome was inactive.

As for `O=S(=O)(O)CCO`, the outcome was inactive.

For `CN(C)CCCNCCC#N`, the result was inactive.
